Results as given in PubChem BioAssay AID1159580 (chemical genetic matrix, 2015).
The whole screen tested about 5,500 compounds, of which about 2,000 (36%) were called active. Inconclusive results (about 18%) are left out. This is one part of the list. A number with no mark means an inactive call. Cut-off read from the data, not from the text of the source: active = normalized growth mostly below about 0.91 (no sharp cut-off); inconclusive = no clear call, values can overlap the other calls; inactive = mostly above about 0.92.

Assay: chemical genetic growth profiling, strain panel (AID 1159580);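 note: tested at 20 µM; growth read once vehicle control cultures reached saturation at 30 °C; 1 = growth at the plate median or of vehicle wells; lower values mean less growth of the strain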
Conditions: S. cerevisiae deletion strains, growth OD

Q: Which normalized growth (locus YAL021C, strain ccr4, active compounds read low) does the source give for O=C(OC1Cc2c(O)cc(O)cc2OC1c1cc(O)c(O)c(O)c1-c1c(C2Oc3cc(O)cc(O)c3CC2OC(=O)c2cc(O)c(O)c(O)c2)cc(O)c(O)c1O)c1cc(O)c(O)c(O)c1 (centres undefined) here?
A: 0.833 (active)

Q: What about the normalized growth (locus YAL026C, strain drs2, active compounds read low) of the same compound?
A: 0.982

Q: What about the normalized growth (locus YAL030W, strain snc1, active compounds read low) of the same compound?
A: 0.998

Q: And the normalized growth (locus YBL061C, strain skt5, active compounds read low)?
A: 0.982

Q: What about the normalized growth (locus YBR009C, strain hhf1, active compounds read low) of the same compound?
A: 0.995

Q: What about the normalized growth (locus YBR021W, strain FUR4, active compounds read low) of the same compound?
A: 0.988

Q: What about the normalized growth (locus YBR023C, strain chs3, active compounds read low) of the same compound?
A: 0.941

Q: And the normalized growth (locus YBR171W, strain sec66, active compounds read low)?
A: 1.01

Q: What about the normalized growth (locus YBR229C, strain ROT2, active compounds read low) of the same compound?
A: 1

Q: What about the normalized growth (locus YBR231C, strain swc5, active compounds read low) of the same compound?
A: 0.929

Q: What about the normalized growth (locus YBR279W, strain paf1, active compounds read low) of the same compound?
A: 0.989

Q: What about the normalized growth (locus YCL011C, strain gbp2, active compounds read low) of the same compound?
A: 1.01

Q: And the normalized growth (locus YCL016C, strain dcc1, active compounds read low)?
A: 1.01

Q: And the normalized growth (locus YCL029C, strain bik1, active compounds read low)?
A: 0.981

Q: And the normalized growth (locus YCL061C, strain MRC1, active compounds read low)?
A: 1.01

Q: What about the normalized growth (locus YCL069W, strain vba3, active compounds read low) of the same compound?
A: 1.02

Q: And the normalized growth (locus YCR088W, strain abp1, active compounds read low)?
A: 1.02

Q: What about the normalized growth (locus YDL005C, strain med2, active compounds read low) of the same compound?
A: 1.02

Q: What about the normalized growth (locus YDL035C, strain GPR1, active compounds read low) of the same compound?
A: 1.04

Q: What about the normalized growth (locus YDL040C, strain nat1, active compounds read low) of the same compound?
A: 1.03

Q: And the normalized growth (locus YDL074C, strain BRE1, active compounds read low)?
A: 0.969

Q: What about the normalized growth (locus YDL101C, strain DUN1, active compounds read low) of the same compound?
A: 1

Q: What about the normalized growth (locus YDL185W, strain tfp1, active compounds read low) of the same compound?
A: 0.988

Q: And the normalized growth (locus YDL192W, strain arf1, active compounds read low)?
A: 0.985

Q: What about the normalized growth (locus YDR001C, strain nth1, active compounds read low) of the same compound?
A: 1.02

Q: And the normalized growth (locus YDR069C, strain doa4, active compounds read low)?
A: 0.797 (active)

Q: And the normalized growth (locus YDR101C, strain arx1, active compounds read low)?
A: 0.998

Q: What about the normalized growth (locus YDR137W, strain rgp1, active compounds read low) of the same compound?
A: 0.833 (active)

Q: And the normalized growth (locus YDR150W, strain NUM1, active compounds read low)?
A: 1

Q: What about the normalized growth (locus YDR159W, strain sac3, active compounds read low) of the same compound?
A: 1.11

Q: What about the normalized growth (locus YDR162C, strain NBP2, active compounds read low) of the same compound?
A: 1.02

Q: What about the normalized growth (locus YDR195W, strain ref2) of the same compound?
A: 1.07

Q: And the normalized growth (locus YDR297W, strain sur2, active compounds read low)?
A: 0.992

Q: And the normalized growth (locus YDR318W, strain mcm21, active compounds read low)?
A: 0.995

Q: And the normalized growth (locus YDR334W, strain swr1, active compounds read low)?
A: 0.977

Q: What about the normalized growth (locus YDR335W, strain msn5, active compounds read low) of the same compound?
A: 1

Q: And the normalized growth (locus YDR388W, active compounds read low)?
A: 0.99

Q: What about the normalized growth (locus YDR392W, strain spt3, active compounds read low) of the same compound?
A: 1.02

Q: And the normalized growth (locus YDR502C, strain sam2, active compounds read low)?
A: 0.985

Q: What about the normalized growth (locus YEL003W, strain gim4, active compounds read low) of the same compound?
A: 0.989

Q: What about the normalized growth (locus YEL037C, strain rad23, active compounds read low) of the same compound?
A: 0.993

Q: What about the normalized growth (locus YEL061C, strain CIN8 (second series), active compounds read low) of the same compound?
A: 1.01

Q: And the normalized growth (locus YEL061C, strain CIN8, active compounds read low)?
A: 1.01

Q: And the normalized growth (locus YER015W, strain faa2, active compounds read low)?
A: 0.926 (active)

Q: What about the normalized growth (locus YER016W, strain bim1, active compounds read low) of the same compound?
A: 1.01

Q: What about the normalized growth (locus YER110C, active compounds read low) of the same compound?
A: 0.994

Q: And the normalized growth (locus YER111C, strain swi4, active compounds read low)?
A: 0.973

Q: What about the normalized growth (locus YER155C, strain BEM2 (second series), active compounds read low) of the same compound?
A: 0.994

Q: And the normalized growth (locus YER155C, strain BEM2, active compounds read low)?
A: 0.977

Q: What about the normalized growth (locus YER167W, strain BCK2, active compounds read low) of the same compound?
A: 1

Q: And the normalized growth (locus YFR010W, strain ubp6, active compounds read low)?
A: 0.934

Q: What about the normalized growth (locus YGL078C, strain dbp3, active compounds read low) of the same compound?
A: 0.987

Q: And the normalized growth (locus YGL086W, strain mad1, active compounds read low)?
A: 1

Q: And the normalized growth (locus YGL167C, strain pmr1, active compounds read low)?
A: 1

Q: What about the normalized growth (locus YGL173C, strain kem1, active compounds read low) of the same compound?
A: 0.981

Q: And the normalized growth (locus YGL227W, strain vid30, active compounds read low)?
A: 1.05

Q: And the normalized growth (locus YGL240W, strain doc1, active compounds read low)?
A: 1.04

Q: What about the normalized growth (locus YGL248W, strain PDE1, active compounds read low) of the same compound?
A: 1

Q: And the normalized growth (locus YGL253W, strain hxk2, active compounds read low)?
A: 0.994

Q: And the normalized growth (locus YGR078C, strain PAC10, active compounds read low)?
A: 0.983

Q: And the normalized growth (locus YGR135W, strain pre9, active compounds read low)?
A: 0.989

Q: What about the normalized growth (locus YGR252W, strain gcn5, active compounds read low) of the same compound?
A: 1.01

Q: What about the normalized growth (locus YHR013C, strain ard1, active compounds read low) of the same compound?
A: 0.852

Q: And the normalized growth (locus YHR027C, strain rpn1, active compounds read low)?
A: 0.849 (active)

Q: And the normalized growth (locus YHR030C, strain SLT2, active compounds read low)?
A: 0.998

Q: And the normalized growth (locus YHR079C, strain IRE1 (second series), active compounds read low)?
A: 0.987

Q: What about the normalized growth (locus YHR094C, strain hxt1, active compounds read low) of the same compound?
A: 0.989

Q: And the normalized growth (locus YHR129C, strain ARP1, active compounds read low)?
A: 0.983

Q: And the normalized growth (locus YHR142W, strain chs7, active compounds read low)?
A: 0.95

Q: What about the normalized growth (locus YHR200W, strain rpn10, active compounds read low) of the same compound?
A: 1

Q: And the normalized growth (locus YIL066C, strain RNR3, active compounds read low)?
A: 1.03

Q: And the normalized growth (locus YIL073C, strain SPO22, active compounds read low)?
A: 1.1

Q: What about the normalized growth (locus YIL125W, strain kgd1, active compounds read low) of the same compound?
A: 0.973

Q: And the normalized growth (locus YIR030C, strain dcg1, active compounds read low)?
A: 0.995

Q: And the normalized growth (locus YJL092W, strain hpr5, active compounds read low)?
A: 1.03

Q: And the normalized growth (locus YJL095W, strain BCK1 (second series), active compounds read low)?
A: 0.987

Q: What about the normalized growth (locus YJL095W, strain BCK1, active compounds read low) of the same compound?
A: 0.976

Q: And the normalized growth (locus YJL115W, strain asf1, active compounds read low)?
A: 1.02

Q: And the normalized growth (locus YJL129C, strain trk1, active compounds read low)?
A: 1.04

Q: And the normalized growth (locus YJL134W, strain LCB3, active compounds read low)?
A: 1.02

Q: And the normalized growth (locus YJL154C, strain vps35, active compounds read low)?
A: 1.01

Q: What about the normalized growth (locus YJL164C, strain tpk1, active compounds read low) of the same compound?
A: 0.937

Q: What about the normalized growth (locus YJL166W, strain qcr8, active compounds read low) of the same compound?
A: 0.989

Q: What about the normalized growth (locus YJL168C, strain set2, active compounds read low) of the same compound?
A: 0.981
